Sampled rows, rich in hits. Any-hit rate of the full collection: about 1.6%.
NALP1 inh = NALP1 inflammasome inhibitors in reconstituted yeast, colorimetric, S. cerevisiae, triplicate retest; S. cerevisiae NALP1/ASC/caspase-1 growth, X-gal OD620, 72 h; inhibition, % at 10 µM; 280,000 tested, 0.61% active; in the data active = inhibition mostly above about 24%, no sharp cut-off; inactive = mostly below about 32%
MOR-DOR ag-1 = agonists of OPRM1-OPRD1 heterodimerization, primary screen, cell-based, luminescence. Mu-type opioid receptor (Homo sapiens) + Delta-type opioid receptor (Homo sapiens), …. cells. activation, % at 9.3 µM. 340,000 tested, 0.3% active;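 note: 0% = vehicle-treated cells and 100% = reference agonist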
Target sequence (P35372 whole entry, looked up): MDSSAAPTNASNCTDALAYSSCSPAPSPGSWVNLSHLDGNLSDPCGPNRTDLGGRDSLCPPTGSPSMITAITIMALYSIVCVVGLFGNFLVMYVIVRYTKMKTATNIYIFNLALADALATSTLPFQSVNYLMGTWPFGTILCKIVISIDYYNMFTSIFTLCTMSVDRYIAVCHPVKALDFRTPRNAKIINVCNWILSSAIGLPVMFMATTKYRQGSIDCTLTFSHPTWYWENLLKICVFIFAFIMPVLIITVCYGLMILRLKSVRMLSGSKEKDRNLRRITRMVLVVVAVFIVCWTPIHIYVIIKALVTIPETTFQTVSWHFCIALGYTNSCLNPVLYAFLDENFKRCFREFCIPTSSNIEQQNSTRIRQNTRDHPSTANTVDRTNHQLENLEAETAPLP
Target sequence (P41143 whole entry, looked up): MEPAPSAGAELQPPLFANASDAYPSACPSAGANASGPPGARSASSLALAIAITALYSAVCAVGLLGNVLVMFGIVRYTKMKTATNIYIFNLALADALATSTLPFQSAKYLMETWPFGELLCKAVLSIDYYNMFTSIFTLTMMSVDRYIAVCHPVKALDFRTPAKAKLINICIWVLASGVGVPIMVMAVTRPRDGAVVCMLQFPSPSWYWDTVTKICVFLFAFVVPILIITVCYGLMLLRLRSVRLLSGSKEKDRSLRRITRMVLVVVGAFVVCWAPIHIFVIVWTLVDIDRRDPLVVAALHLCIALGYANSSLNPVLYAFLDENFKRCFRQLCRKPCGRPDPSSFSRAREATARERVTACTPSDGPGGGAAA
HTR5A inv ag = HTR5A inverse agonists in luminescence cell assay, primary screen, counter-screen for OPRM1-OPRD1 heterodimer inverse agonist project, full-deck HTS; AID 504634, 2011; 340,000 tested, 0.083% active; HTR5A cell line, inverse agonism; inhibition, % at 9.3 µM; in the data active = inhibition mostly above about 23%, no sharp cut-off; inactive = mostly below about 18%;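 note: 0% = cells with DMSO and 100% = no-cell wells with DMSO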
HTR5A ag = HTR5A agonists in luminescence cell assay, primary screen, counter-screen for OPRM1-OPRD1 heterodimer agonist project, full-deck HTS; activation, % at 9.3 µM; 5-hydroxytryptamine receptor 5A (Homo sapiens), P47898; 340,000 tested, 0.61% active; cell-based; in the data active = activation mostly above about 9.5%, no sharp cut-off; inactive = mostly below about 7.6%;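 note: 0% = cells with vehicle only and 100% = reference agonist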
MOR-DOR inv ag = inverse agonists of MOR-DOR heterodimerization, primary screen, cell-based, luminescence; Mu-type opioid receptor (Homo sapiens) + Delta-type opioid receptor (Homo sapiens), …; cell-based MOR-DOR heterodimer luminescence, inverse agonism; inhibition, % at 9.3 µM; 340,000 tested, 0.21% active; AID 504357, 2011; in the data active = inhibition above about 22%, passing the limit was not always enough;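 note: 0% = cells with DMSO and 100% = wells without cells with DMSO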
PolyA inhibitor = polyadenylation inhibitors in yeast reporter cells, primary screen, luminescence, S. cerevisiae | S. cerevisiae SKY197-pL101 polyadenylation reporter, beta-gal luminescence; efflux-impaired pdr1/pdr3 knockout yeast; score 100 = 6 SD above DMSO | activity score, % at 12 µM | 300,000 tested, 0.02% active | AID 1875, 2009;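 active = lowest replicate activity score at least 50, where 100 means six control SD above control mean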;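 note: yeast exposed to compound for 9 h at 30 °C; higher score means more reporter readthrough which indicates perturbed polyadenylation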
MOR-DOR ag-2 = OPRM1-OPRD1 heterodimerization promoters, counter-screen for HTR5A agonist project, cell-based, luminescence. shares compounds with HTR5A ag. U2OS counter-screen cells, complementation luminescence, 3 h. activation, % at 9.3 µM. 800 tested, 13% active. AID 504913, 2011
HTR5A ag confirm = HTR5A agonists, retest of hits, confirmation, cell-based, luminescence. shares compounds with HTR5A ag. 800 tested, 17% active. activation, % at 9.3 µM. HTR5A agonist cell assay. AID 504915, 2011; in the data active = activation above about 17%;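 note: 0% = cells with vehicle only and 100% = full reference agonist response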
* hit, by the source's call; . = not tested or not shown; ! = repeats disagree. Cut-off read from the data, not from the text of the source, unless noted: active = activation above about 18%; inactive = the rest.

SMILES	NALP1 inh	MOR-DOR ag-1	HTR5A inv ag	HTR5A ag	MOR-DOR inv ag	PolyA inhibitor	MOR-DOR ag-2	HTR5A ag confirm
Cc1occc1C(=O)NNC(=O)c1ccccc1[N+](=O)[O-]	15.8	-2.2	-12.0	-0.6	11.7	-5.1	.	.
CC(C)C[C@H](NC(=O)N1CC(=O)Nc2ccccc21)C(=O)N[C@@H](Cc1c[nH]c2ccccc12)C(=O)O	-6.5	-3.1	-1.3	39.8*	15.6	2.8	-0.1	-2.3
O=C(NCCc1cnc[nH]1)Nc1cccc(C(F)(F)F)c1	4.2	2.1	-20.6	17.2*	-10.5	0.9	-0.5	11.8
Cc1c2cnn(-c3ccccc3)c(=O)c2c(C)n1CCCC(=O)NCCN1CCN(C)CC1	.	0.0	-3.1	1.0	0.2	14.8	.	.
C=CC[C@@H](CC(=O)N(CCO)Cc1ccccc1)C(=O)NC[C@H](OC(=O)[C@@H](CC=C)CC(=O)OC(C)(C)C)c1ccccc1	.	2.7	-10.5	-2.8	-14.5	.	.	.
Cc1cccc(CSCCNC(=O)COc2ccc(Cl)cc2)c1	23.6	2.9	1.5	14.5*	-20.5	7.6	-5.9	-4.2
CCOc1ccccc1N1CCN(C(=O)c2cc3c(s2)CCC3)CC1	12.3	1.3	0.0	0.0	-6.9	-16.9	.	.
COc1ccccc1N1CCN(C(=O)c2ccc(Cn3c(=O)[nH]c4ccsc4c3=O)cc2)CC1	.	-0.1	9.2	16.0*	0.8	-8.5	0.1	12.4
CCOCCCNS(=O)(=O)c1ccc(NC(=O)Cc2c(F)cccc2Cl)cc1	-6.5	-3.1	11.0	-4.1	15.8	2.8	.	.
Cc1ccc(S(=O)(=O)NC(CCC(N)=O)C(=O)NCc2ccc3c(c2)OCO3)c(C)c1 (stereo unspecified)	.	-1.0	6.0	-2.4	5.4	.	.	.
CC(C)(C)c1cc(C(=O)NNc2cc(C(F)(F)F)ccc2Cl)n(Cc2ccccc2)n1	1.4	17.7	15.3	18.3*	-88.8	-3.3	12.2	15.6
C=CCN1CCc2c(cc(O)c(O)c2Br)[C@@H](c2ccccc2)C1	.	8.9	-108.9	57.4*	-49.2	-5.4	7.5	59.5*
COc1ccc(NC(=O)CSc2nnc(Cc3cccn3C)n2-c2ccc(C)cc2)cc1OC	-21.4	-1.7	-49.0	15.1*	8.9	4.6	2.7	3.1
Cc1ccc(S(=O)(=O)CCC(=O)OCC(=O)N2c3ccccc3CC2C)cc1 (stereo unspecified)	.	0.6	-75.6	29.0*	-3.8	-17.8	0.3	33.1*
CC(C)C(OC(=O)CN1C(=O)c2ccccc2C1=O)C(=O)NC1CCCCC1 (stereo unspecified)	17.4	-1.4	-41.7	14.8*	7.3	2.5	8.8	6.1
CCn1nc(C)c(/C=N/NC(=O)c2ccoc2C)c1C	4.7	1.1	-53.3	18.1*	-6.3	-5.1	5.7	11.8
CCCOc1c(Cl)cc(C(=O)Nc2ccc3c(c2)OCO3)cc1OCC	30.8	9.5	-33.9	15.9*	-55.9	4.6	1.1	-4.2
CC(SC(=S)N(C)Cc1cccs1)C(=O)O (stereo unspecified)	29.0	-1.6	-5.7	1.1	11.3	9.0	.	.
Oc1ccc(-c2csc(-c3c[nH]c4ccccc34)n2)c(O)c1	10.1	7.1	-55.4	27.5*	-36.1	-27.6	6.2	26.2*
CCOc1ccc(NC(=O)c2ccc(NC(=S)NC3CC3)cc2)cc1	20.1	-0.8	7.0	-2.8	5.4	10.0	.	.
CC1CCCN(C(=O)COC(=O)c2cc(Br)ccc2O)C1 (stereo unspecified)	.	-2.2	7.1	-2.9	9.7	.	.	.
CCn1nc(C)cc1-c1nnc(Sc2ncc([N+](=O)[O-])s2)n1C	23.6	14.9	6.3	-1.7	-74.1	-56.0	.	.
COc1ccc2cc3cc(C(=O)Nc4ccc5c(c4)OCCO5)oc3nc2c1	5.5	1.9	-20.8	24.8*	-9.3	0.9	4.5	4.2
COc1ccc(C(CCN2CCCC(C)C2)c2c(OC)cc(OC)c3c(-c4ccccc4)cc(=O)oc23)cc1 (stereo unspecified)	-5.3	-1.2	-66.2	22.6*	6.7	6.3	-0.6	-4.7
CC1CCC(C(C)C)C(OC(=O)Cn2c(-c3ccc(Br)cc3)[n+](C)c3ccccc32)C1 (stereo unspecified)	-14.9	1.7	-42.6	16.5*	-8.6	-10.8	50.3*!	3.9
SMILES	NALP1 inh	MOR-DOR ag-1	HTR5A inv ag	HTR5A ag	MOR-DOR inv ag	PolyA inhibitor	MOR-DOR ag-2	HTR5A ag confirm
COc1ccc(CCNC(=O)COC(=O)CNS(=O)(=O)c2ccc(SC)c([N+](=O)[O-])c2)cc1	.	-2.0	17.6	-7.0	7.8	.	.	.
Cc1cc(=O)[nH]c(NCc2ccc(Cl)cc2)n1	32.0	1.0	-65.7	0.4	-4.8	-6.0	.	.
Cc1nc(NC(=O)/C=C/c2ccccc2)sc1C(=O)Nc1ccc(Cl)cc1	4.8	11.6	-48.9	17.1*	-58.5	-3.4	4.1	4.2
COc1cccc(NC(=O)C(=O)NCCC2CCCCN2S(=O)(=O)c2ccccc2)c1 (stereo unspecified)	.	-0.9	2.1	-0.7	6.0	-25.3	.	.
CCn1nc(C)c(/C=N/NC(=O)c2nc3nc(C)cc(C)n3n2)c1C	11.5	0.2	-13.5	15.8*	-1.2	4.6	2.2	6.1
Cc1ccccc1OCc1n(CC(=O)OC2CC(C)CCC2C(C)C)c2ccccc2[n+]1C (stereo unspecified)	15.4	3.9	-51.3	18.3*	-20.8	2.5	13.8	7.3
COc1ccc(NS(=O)(=O)c2cccc(C(=O)NCC(c3ccccc3)N(C)C)c2)cc1 (stereo unspecified)	.	2.7	0.5	1.0	-18.0	21.5	.	.
CC(CCc1ccccc1)NC(=O)CC(C)c1ccccc1 (stereo unspecified)	13.1	2.0	-1.2	0.3	-10.1	-6.4	.	.
Cc1cccc(-c2oc3ccccc3c2C#CCCO)c1	19.9	-1.4	-11.3	-1.8	7.5	15.0	.	.
COc1ccccc1NC(=O)c1ccc(NC(=O)c2nc3nccc(C)n3n2)cc1	.	-2.5	5.3	-2.1	10.5	.	.	.
O=C(CCSCc1ccccc1F)NCc1ccc(F)cc1	0.3	-1.9	3.4	-1.0	8.4	-10.9	.	.

Compound activity from PubChem.
